We go through seven compounds from PubChem BioAssay (Tox21).

Values joined by “and” are separate entries in the source; they are usually repeats but may differ in a detail not shown here. Identical values can stand only once. Inconclusive results are not listed. More than one record can exist for a structure, and the calls need not agree. Active and inactive are the calls of the source. Unless noted, calls come from the whole dose curve.

Assay [1] can be described thus: Nuclear factor erythroid 2-related factor 2/antioxidant responsive element (Nrf2/ARE) small molecule agonists: qHTS cell viability counter screen in human keratinocytes (AID 1919968; active = well fitted curve in the direction sought with a large enough effect in the repeat runs; an effect the other way counts as inactive or inconclusive; note: nearly all actives have a fitted effect of over 55% in size). An outline of the steps: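 Stably transfected HaCaT (KeratinoSens), 1,500/well. Test agents in DMSO were applied for 23 h, 37 C/5% CO2. CellTiter-Fluor was incubated 1 h before the fluorescence read.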

Assay [2] in a line: Nuclear factor erythroid 2-related factor 2/antioxidant responsive element (Nrf2/ARE) small molecule agonists: luciferase reporter gene qHTS assay in human keratinocytes (AID 1919969). Note: nearly all actives have a fitted effect of over 35% in size. Note: potency is the fitted concentration of half-maximal effect.
For assay [3], the target named is Gonadotropin-releasing hormone receptor (Homo sapiens) (UniProt P30968). Briefly: Human gonadotropin-releasing hormone receptor (GnRHR) small molecule agonists, calcium flux assay in GnRHR-HEK293 cells (AID 1920063). Note: nearly all actives have a fitted effect of over 35% in size. An outline of the steps:
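Stable human GnRHR HEK293 line. 18 h plating, then calcium dye for 1 h at 37 C. Agonist-mode compound addition from DMSO stocks; fluorescence monitored 3 min.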
A general note: Calcium flux is commonly read through the fluorescence of an indicator in the cells.

Assay [4] has as its target KiSS-1 receptor (Homo sapiens) (UniProt Q969F8). Briefly: Human kisspeptin (KISS1R) small molecule agonists, calcium flux assay in KISS1R-HEK293 cells (AID 1920064; active = well fitted curve in the direction sought with a large enough effect in the repeat runs; an effect the other way counts as inactive or inconclusive). The method in brief:
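After overnight (18 h) culture at 37 C/5% CO2, human KISS1R-HEK293 cells received calcium dye for 1 h, then test compound; emission at 540 nm (excitation 480 nm) was tracked for 3 min.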

Assay [5] is described as follows: G protein-coupled receptor (GPCR) small molecule agonists, calcium flux assay: HEK293 wild type cell line counter screen (AID 1920065). An outline of the steps: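 Following 18 h incubation at 37 C/5% CO2, plates got calcium dye for 1 h; compounds, ATP or DMSO were then pinned in and fluorescence followed kinetically (480/540 nm).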
Assay [6] can be described thus: p53 small molecule agonists, cell-based qHTS assay with human liver microsomes (AID 1963577).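 Note: p53 response element beta-lactamase reporter cells with liver microsomes plus NADPH.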 An outline of the steps: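 Reporter activation was measured by LiveBLAzer fluorescence intensity in p53RE-bla cells, which had been exposed to compounds for 16 h at 37 C alongside 0.5 mg/mL human liver microsomes and 0.5 mg/mL NADPH (final concentrations).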
(In qHTS, concentration-response curves come from the screen itself.)

Assay [7] in a line: p53 small molecule agonists, cell-based qHTS assay with rat liver microsomes (AID 1963578). An outline of the steps:
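Compound in DMSO added to p53RE-bla cells 5 h post-plating; rat microsomes/NADPH 0.5 mg/mL final; 16 h, 37 C; LiveBLAzer 2 h RT.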

Assay [8] is described as follows: p53 small molecule agonists, cell-based qHTS assay with human liver microsomes: qHTS cell viability counter screen (AID 1963579). Note: nearly all actives have a fitted effect of over 45% in size. The method in brief: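 HLM-supplemented (0.5 mg/mL final) and NADPH-supplemented (0.5 mg/mL final) p53RE-bla cultures, 4,000 cells per well, were dosed with compounds in DMSO for 16 h at 37 C; luminescent ATP detection (CellTiter-Glo, 30 min, room temperature) quantified surviving cells.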

Assay [9] is described as follows: p53 small molecule agonists, cell-based qHTS assay with rat liver microsomes: qHTS cell viability counter screen (AID 1963580). Note: nearly all actives have a fitted effect of over 45% in size. The method in brief:
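Cytotoxicity counter screen: intracellular ATP measured by CellTiter-Glo luminescence in the same wells as the beta-lactamase reporter read, on HCT-116 p53RE-bla cells exposed 16 h at 37 C to compounds with rat liver microsomes and NADPH, each 0.5 mg/mL final.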

Assay [10] can be described thus: p53 small molecule agonists, cell-based qHTS assay: qHTS cell viability counter screen (AID 1963581). Note: nearly all actives have a fitted effect of over 45% in size. The method in brief: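 qHTS counter screen: 16 h compound exposure at 37 C of p53RE-bla HCT-116 cells (4,000 per well, seeded 5 h prior), cell viability by ATP luminescence.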
A short description of assay [11]: p53 small molecule agonists, cell-based qHTS assay (AID 1963582; active = well fitted activation curve with a large enough effect in the signal ratio in the repeat runs, not every such curve was filed as active; the % refers to the signal ratio). The method in brief:
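Measured: fluorescence from cleaved LiveBLAzer substrate. System: p53RE-bla cells, 16 h compound treatment at 37 C, 2 h substrate step at room temperature.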

For assay [12], the target named is 5-hydroxytryptamine receptor 2A (Homo sapiens) (UniProt P28223). The assay is described as follows: 5-hydroxytryptamine receptor 2A (HTR2A) small molecule antagonists, cell-based qHTS assay (AID 1963586). Note: nearly all actives have a fitted effect of over 45% in size. An outline of the steps:
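CHO cells stably expressing human HTR2A were plated for 18 h at 37 C, then loaded with calcium dye for 1 h. Compounds were preincubated 5 min at room temperature before DOI (4 nM solution) was added. Kinetic fluorescence was read for 3 min.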

Assay [13] has the same target. The assay is described as follows: 5-hydroxytryptamine receptor 2A (HTR2A) small molecule agonists, cell-based qHTS assay (AID 1963587). Note: nearly all actives have a fitted effect of over 30% in size. The method in brief:
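CHO cells stably expressing human HTR2A, plated 18 h, loaded with calcium dye 1 h at 37 C. Agonist mode: compounds added and intracellular calcium fluorescence recorded kinetically for 2 min at 1 sec intervals.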

In assay [14] the target is Muscarinic acetylcholine receptor M1 (Homo sapiens) (UniProt P11229). The assay is described as follows: Cholinergic receptor muscarinic 1 (CHRM1) small molecule antagonists, cell-based qHTS assay (AID 1963588). Note: nearly all actives have a fitted effect of over 40% in size. Note: potency is the fitted concentration of half-maximal effect. An outline of the steps: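 Compounds were tested at 15 concentrations in three independent runs. Dye-loaded CHRM1-CHO cells were exposed 5 min at room temperature before stimulation by acetylcholine added at 50nM. Intracellular calcium was read kinetically on FDSS for 3 min.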

A short description of assay [15]: cAMP Responsive Elements (CRE) small molecule agonists, cell-based qHTS assay (AID 1963590). An outline of the steps:
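Test agents in DMSO were incubated 3 h at 37 C/5% CO2 with CRE-bla HEK 293T cells seeded 18 h earlier; LiveBLAzer B/G FRET substrate was added and read after 2 h at room temperature.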

A short description of assay [16]: cAMP Responsive Elements (CRE) small molecule antagonists, cell-based qHTS assay (AID 1963591; active = well fitted inhibition curve with a large enough effect in the signal ratio in the repeat runs, not every such curve was filed as active; the % refers to the signal ratio). The method in brief: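 Reporter line CRE-bla HEK 293T in dialyzed-FBS DMEM; cells preincubated 18 h, treated 3 h with compound plus NKH477 (0.25 uM final); LiveBLAzer FRET, 2 h RT.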
The target of assay [17] is Beta-2 adrenergic receptor (Homo sapiens) (UniProt P07550). The assay is described as follows: Adrenergic beta2 receptor (ADRB2) small molecule antagonists, cell-based qHTS assay (AID 1963592). Note: series mostly up to about 92 µM; nearly all actives have a fitted effect of over 50% in size. An outline of the steps:
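Assay format: CHO-ADRB2 cells, 18-20hr seeding at 37C/5% CO2, then compound plus 1nM isoproterenol agonist mix for 0.5hr RT. Homogeneous time-resolved fluorescence cAMP detection after 1hr, expressed as 665/615 nm ratio.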

The target is the same in assay [18]. Briefly: Adrenergic beta2 receptor (ADRB2) small molecule agonists, cell-based qHTS assay (AID 1963593).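 Note: CHO cells stably overexpressing human ADRB2.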 An outline of the steps:
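CHO cells stably over-expressing ADRB2 were plated overnight at 37C, then dosed with compounds plus a stimulation mix containing 100uM IBMX and 25uM Ro-20-1724 for 0.5hr at room temperature. cAMP was measured by HTRF competition, 1hr.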

Assay [19] addresses D(2) dopamine receptor (Homo sapiens) (UniProt P14416). Briefly: Dopamine D2 receptor (DRD2) small molecule agonists, cell-based qHTS assay (AID 1963594). Note: nearly all actives have a fitted effect of over 35% in size. The method in brief:
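HEK293 cells stably expressing human DRD2, pre-treated with PDE inhibitor Ro20-1724 (0.1 mM final) and compound 10 min at room temperature, then stimulated with NKH477 (200nM […]) for 30 min. cAMP read by HTRF (665/620 nm).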

For assay [20] the target is unchanged. The assay is described as follows: Dopamine D2 receptor (DRD2) small molecule antagonists, cell-based qHTS assay (AID 1963595; active = well fitted inhibition curve with a large enough effect in the signal ratio in the repeat runs, with a control signal flat; the % refers to the signal ratio). The method in brief: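 Cells were plated and grown for 24 h at 37 °C. Ro20-1724 (0.1 mM final) went in first, then compound for 10 min. NKH477 (200 nM) with quinpirole (12 nM) followed for 30 min at RT, then HTRF detection reagents for 1 h.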

Sequence of KiSS-1 receptor (Homo sapiens) (Q969F8 whole entry, looked up): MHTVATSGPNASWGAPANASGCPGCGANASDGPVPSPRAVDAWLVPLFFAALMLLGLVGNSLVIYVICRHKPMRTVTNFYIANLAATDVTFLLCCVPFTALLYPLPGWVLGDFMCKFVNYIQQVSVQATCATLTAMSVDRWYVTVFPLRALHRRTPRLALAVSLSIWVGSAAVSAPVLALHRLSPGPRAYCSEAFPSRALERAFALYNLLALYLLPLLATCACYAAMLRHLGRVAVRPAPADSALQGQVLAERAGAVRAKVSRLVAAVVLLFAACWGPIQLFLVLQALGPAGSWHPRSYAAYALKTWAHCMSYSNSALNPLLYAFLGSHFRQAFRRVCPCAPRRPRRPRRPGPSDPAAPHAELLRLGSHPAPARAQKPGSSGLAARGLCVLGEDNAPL
Sequence of Muscarinic acetylcholine receptor M1 (Homo sapiens) (P11229 whole entry, looked up): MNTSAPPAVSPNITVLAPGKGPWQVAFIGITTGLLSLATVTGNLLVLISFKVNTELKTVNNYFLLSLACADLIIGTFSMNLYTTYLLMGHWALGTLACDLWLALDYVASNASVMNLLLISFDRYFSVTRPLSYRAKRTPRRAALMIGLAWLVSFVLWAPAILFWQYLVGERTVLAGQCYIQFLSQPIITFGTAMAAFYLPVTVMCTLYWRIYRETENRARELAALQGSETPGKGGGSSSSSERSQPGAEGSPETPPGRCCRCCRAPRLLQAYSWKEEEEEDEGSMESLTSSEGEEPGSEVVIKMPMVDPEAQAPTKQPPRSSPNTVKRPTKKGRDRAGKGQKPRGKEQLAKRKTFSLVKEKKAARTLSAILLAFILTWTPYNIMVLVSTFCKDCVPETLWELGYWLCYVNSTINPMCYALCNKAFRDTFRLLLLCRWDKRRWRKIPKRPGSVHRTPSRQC
Sequence of Gonadotropin-releasing hormone receptor (Homo sapiens) (P30968 whole entry, looked up): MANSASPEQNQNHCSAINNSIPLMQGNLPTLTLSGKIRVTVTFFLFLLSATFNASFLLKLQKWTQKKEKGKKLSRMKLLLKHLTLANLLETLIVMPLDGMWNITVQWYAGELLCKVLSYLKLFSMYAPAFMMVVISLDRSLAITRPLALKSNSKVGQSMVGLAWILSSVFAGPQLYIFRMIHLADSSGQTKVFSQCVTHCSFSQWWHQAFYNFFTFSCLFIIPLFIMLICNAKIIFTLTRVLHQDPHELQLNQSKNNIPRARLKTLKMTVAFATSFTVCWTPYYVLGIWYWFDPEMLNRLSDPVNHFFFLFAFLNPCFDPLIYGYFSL
Sequence of 5-hydroxytryptamine receptor 2A (Homo sapiens) (P28223 whole entry, looked up): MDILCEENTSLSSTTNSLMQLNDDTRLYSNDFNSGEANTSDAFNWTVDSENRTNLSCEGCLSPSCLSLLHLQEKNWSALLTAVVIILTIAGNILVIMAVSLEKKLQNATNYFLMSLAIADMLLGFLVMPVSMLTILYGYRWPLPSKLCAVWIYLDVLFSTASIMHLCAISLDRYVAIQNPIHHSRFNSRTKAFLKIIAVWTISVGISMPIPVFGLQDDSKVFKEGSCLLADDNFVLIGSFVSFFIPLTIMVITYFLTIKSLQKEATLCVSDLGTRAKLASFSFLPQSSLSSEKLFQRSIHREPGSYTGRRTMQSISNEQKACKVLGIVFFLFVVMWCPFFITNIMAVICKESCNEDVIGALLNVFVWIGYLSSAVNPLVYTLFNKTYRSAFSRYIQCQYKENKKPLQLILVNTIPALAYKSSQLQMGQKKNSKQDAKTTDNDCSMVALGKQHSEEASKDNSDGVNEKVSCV
Sequence of Beta-2 adrenergic receptor (Homo sapiens) (P07550 whole entry, looked up): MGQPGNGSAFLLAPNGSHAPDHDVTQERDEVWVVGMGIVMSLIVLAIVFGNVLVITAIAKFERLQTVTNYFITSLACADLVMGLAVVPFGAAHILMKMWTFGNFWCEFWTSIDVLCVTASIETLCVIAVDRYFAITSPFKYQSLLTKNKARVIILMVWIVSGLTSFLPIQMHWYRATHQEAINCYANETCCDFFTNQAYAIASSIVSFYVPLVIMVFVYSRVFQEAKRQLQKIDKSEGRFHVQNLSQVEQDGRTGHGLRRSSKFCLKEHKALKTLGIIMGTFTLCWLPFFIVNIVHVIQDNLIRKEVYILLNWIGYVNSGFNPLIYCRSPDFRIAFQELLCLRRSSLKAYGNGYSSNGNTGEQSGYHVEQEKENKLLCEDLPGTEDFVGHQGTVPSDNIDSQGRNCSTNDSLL
Sequence of D(2) dopamine receptor (Homo sapiens) (P14416 whole entry, looked up): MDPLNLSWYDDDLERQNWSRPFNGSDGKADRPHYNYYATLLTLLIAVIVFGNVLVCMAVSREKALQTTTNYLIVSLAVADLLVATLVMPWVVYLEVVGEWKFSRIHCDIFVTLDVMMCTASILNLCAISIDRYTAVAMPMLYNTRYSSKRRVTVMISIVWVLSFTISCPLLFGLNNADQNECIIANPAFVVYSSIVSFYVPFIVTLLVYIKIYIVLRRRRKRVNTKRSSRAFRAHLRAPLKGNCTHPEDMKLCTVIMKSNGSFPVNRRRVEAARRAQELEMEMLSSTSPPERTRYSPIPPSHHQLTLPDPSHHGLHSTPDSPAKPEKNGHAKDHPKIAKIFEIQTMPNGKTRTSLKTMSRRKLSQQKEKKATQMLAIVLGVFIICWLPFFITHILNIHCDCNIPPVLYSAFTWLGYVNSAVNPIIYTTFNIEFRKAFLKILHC

Consider `CC1(C)NC(=O)NC1=O`, for which the Potency entry in [1], in assay [2], in assay [3], in assay [4], in assay [5] and in [6] was “inactive” each time. Moreover, the Potency result in assay [7], in assay [8], in [9], in [10], in assay [11] and in [12] was “inactive” throughout. For the same compound, the Potency entry in [13], in assay [14], in assay [15], in assay [16], in assay [17] and in assay [18] was “inactive” throughout. Besides, the Potency entry in [19] and in assay [20] was “inactive” each time.

Take `Nc1ccccc1[N+](=O)[O-]`: the Potency entry in assay [1], in assay [2], in assay [3], in [4], in assay [5] and in [6] was “inactive” throughout. For the same compound, the Potency result in assay [7], in assay [8], in [9], in assay [10], in assay [11] and in [12] was “inactive” in each case. Further, the Potency entry in assay [13], in assay [14], in assay [15], in [16], in assay [17] and in [18] was “inactive” in each case. Also, the Potency result in assay [19] and in assay [20] was “inactive” throughout.

As to `CN(C)CCC(c1ccccc1)c1ccccn1` (stereo not given), the Potency result in [1], in assay [2], in [3], in [4], in assay [5] and in assay [6] was “inactive” in each case. Besides, the Potency entry in [7], in assay [8], in [9], in assay [10], in [11] and in assay [12] was “inactive” each time. For the same compound, the Potency entry in assay [13], in assay [15], in assay [16], in assay [17], in assay [18] and in assay [19] was “inactive” in each case. In assay [20], the Potency entry is “inactive”. The Potency entry in assay [14] was “inactive and 3.26 µM (active)”.

With `CCCCCCCCCCCCO`, the Potency result in assay [1], in assay [3], in [4], in assay [5], in assay [6] and in assay [7] was “inactive” in each case. Also, the Potency entry in [8], in assay [9], in [10], in assay [11], in assay [12] and in assay [13] was “inactive” throughout. In addition, the Potency result in assay [14], in [15], in [17], in [18], in assay [19] and in [20] was “inactive” each time. Also, the Potency entry in assay [2] is “inactive and 67.8 µM (active)”.

On to `CC1CCC2CC1C2(C)C` (stereo not given), for which the Potency entry in assay [1], in [2], in assay [3], in [4], in assay [5] and in assay [6] was “inactive” in each case. Moreover, the Potency result in assay [7], in [8], in [9], in [10], in [11] and in [12] was “inactive” throughout. Further, the Potency entry in [13], in assay [14], in assay [15], in assay [16], in [17] and in assay [20] was “inactive” each time.

Take `CCCCCCCCCCCCS`: the Potency result in assay [1], in [2], in [3], in assay [4], in assay [5] and in assay [6] was “inactive” each time. Besides, the Potency entry in [7], in assay [8], in [9], in assay [10], in [11] and in assay [12] was “inactive” throughout. For the same compound, the Potency entry in [13], in [14], in assay [15], in assay [16], in [18] and in assay [19] was “inactive” each time. The Potency entry in assay [20] is “inactive”.

On to `O=C(O)Cc1cccc2ccccc12`, for which the Potency entry in assay [1], in assay [2], in assay [3], in assay [4], in [5] and in assay [6] was “inactive” each time. Also, the Potency result in assay [7], in assay [8], in [9], in assay [10], in [11] and in assay [12] was “inactive” each time. In addition, the Potency result in assay [13], in assay [14], in assay [16], in assay [17], in assay [18] and in assay [19] was “inactive” each time. In addition, the Potency entry in [20] was “inactive”.
